About 7,900 targets were measured; listed, in parts, are those with a hit and a random draw of the rest. About 0.6% of all pairs of compound and target were hits. Values without a mark were called inactive.
Experiments:
Experiment in all cases: log2 fold change, soluble protein after heating vs DMSO (PISA); higher = thermal stabilisation; K562 cells, 10 uM, 30 min; active = over 0.2 and 3.5 SD of the protein, either way, in both replicates (recomputed)
erlotinib = compound: C#Cc1cccc(Nc2ncnc3cc(OCCOC)c(OCCOC)cc23)c1 [erlotinib]
Procedure, shortened: (§1)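 Quantification of soluble protein used TMTpro 16plex LC-MS/MS, with channel sums equalised. Samples were the supernatant after 21,000xg for 90 min of pooled aliquots from K562 cells (2×10^6 cells/mL) treated with 10 μM compound for 30 min, heated for 3 min over 48°C-58°C, and extracted in PBS with 0.5% NP-40 at 4°C. Values, from duplicates, describe thermal stability against control samples on a log2 fold-change scale.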

[1] = compound: C/C(=N\NC(=O)C1=CC(=CC=C1)S(=O)(=O)N2CCOCC2)/C3=C(C=CC(=C3)Cl)O
Procedure, shortened: as §1

[2] = compound: C1=CC(=C(C=C1Cl)C2=NC3=NC=CN=C3C(=N2)NC4=CC=NC=C4)F
Procedure, shortened: as §1

[3] = compound: C1=CC(=CC=C1C2=NC3=C(N2)C=C(C=C3)C(=O)N)OC4=CC=C(C=C4)Cl
Procedure, shortened: as §1

[4] = compound: C1=CC2=C(C=CC(=C2)/C=C\3/C(=O)NC(=NCC4=CC=CS4)S3)N=C1
Procedure, shortened: as §1

[5] = compound: C1=CC2=NC=CN=C2C=C1/C=C/3\C(=O)NC(=O)S3
Procedure, shortened: as §1

[6] = compound: C1=CC=C(C=C1)C2=NC(=C(N2)C3=CC=NC=C3)C4=CC(=C(C=C4)Cl)O
Procedure, shortened: as §1

[7] = compound: C1=CC=C2C(=C1)C3=NNC4=CC=CC(=C43)C2=O
Procedure, shortened: as §1

[8] = compound: C1CCN(C1)C(=O)NC2=CC=CC(=C2)NC3=NC=C(C(=N3)NCCC4=CN=CN4)Br
Procedure, shortened: as §1

[9] = compound: C1CN(CCC1(CC2=CC=C(C=C2)Cl)N)C3=NC=NC4=C3C=CN4
Procedure, shortened: as §1

IRAK-1-4 Inhibitor I = compound: C1COCCN1CCN2C3=CC=CC=C3N=C2NC(=O)C4=CC(=CC=C4)[N+](=O)[O-] [IRAK-1-4 Inhibitor I]
Procedure, shortened: as §1

ibrutinib = compound: C=CC(=O)N1CCC[C@@H](n2nc(-c3ccc(Oc4ccccc4)cc3)c3c(N)ncnc32)C1 [ibrutinib]
Procedure, shortened: as §1

[10] = compound: CC(=O)c1cnc2ccc(-c3cc(Cl)c(O)c(Cl)c3)nc2c1N[C@H]1CC[C@H](CN(C)C)CC1
Procedure, shortened: as §1

ralimetinib = compound: CC(C)(C)Cn1c(N)nc2ccc(-c3[nH]c(C(C)(C)C)nc3-c3ccc(F)cc3)nc21 [ralimetinib]
Procedure, shortened: as §1

[11] = compound: CC(C)(O)CC(=O)NCCn1ccc2ncnc(Nc3ccc(Oc4cccc(C(F)(F)F)c4)c(Cl)c3)c21
Procedure, shortened: as §1

[12] = compound: CC(C)C1=C2N=C(C=C(N2N=C1)NCC3=CC=CC=C3)NCCCCCCN
Procedure, shortened: as §1

[13] = compound: CC(C)C[C@@H](C=O)NC(=O)[C@H](CC(C)C)NC(=O)[C@H](CC(C)C)NC(=O)OCc1ccccc1
Procedure, shortened: as §1

pinometostat = compound: CC(C)N(C[C@H]1O[C@@H](n2cnc3c(N)ncnc32)[C@H](O)[C@@H]1O)[C@H]1C[C@@H](CCc2nc3cc(C(C)(C)C)ccc3[nH]2)C1 [pinometostat]
Procedure, shortened: as §1

[14] = compound: CC1=C(C(CC(=O)N1)C2=CC=C(C=C2)C(F)(F)F)C(=O)NC3=C(C=C4C(=C3)C=NN4)F
Procedure, shortened: as §1

[15] = compound: CC1=C(C2=C(C=C1)C(=O)C3=CC=CC=C3N2CCCN)C
Procedure, shortened: as §1

UniProt P67870, sequence (P67870 whole entry, looked up): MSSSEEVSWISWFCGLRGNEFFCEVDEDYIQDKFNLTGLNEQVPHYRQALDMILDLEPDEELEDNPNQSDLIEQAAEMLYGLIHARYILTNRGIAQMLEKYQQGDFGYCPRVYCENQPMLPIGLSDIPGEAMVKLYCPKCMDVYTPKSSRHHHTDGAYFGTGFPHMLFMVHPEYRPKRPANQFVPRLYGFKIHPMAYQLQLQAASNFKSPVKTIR
UniProt P48509, sequence (P48509 whole entry, looked up): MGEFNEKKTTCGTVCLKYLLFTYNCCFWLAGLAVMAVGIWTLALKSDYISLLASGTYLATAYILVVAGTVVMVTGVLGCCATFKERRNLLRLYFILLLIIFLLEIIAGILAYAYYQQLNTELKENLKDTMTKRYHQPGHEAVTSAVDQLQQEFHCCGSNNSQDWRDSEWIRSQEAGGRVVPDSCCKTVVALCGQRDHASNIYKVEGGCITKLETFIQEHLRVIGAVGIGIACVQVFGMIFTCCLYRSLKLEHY
UniProt Q96JM3, sequence (Q96JM3 whole entry, looked up): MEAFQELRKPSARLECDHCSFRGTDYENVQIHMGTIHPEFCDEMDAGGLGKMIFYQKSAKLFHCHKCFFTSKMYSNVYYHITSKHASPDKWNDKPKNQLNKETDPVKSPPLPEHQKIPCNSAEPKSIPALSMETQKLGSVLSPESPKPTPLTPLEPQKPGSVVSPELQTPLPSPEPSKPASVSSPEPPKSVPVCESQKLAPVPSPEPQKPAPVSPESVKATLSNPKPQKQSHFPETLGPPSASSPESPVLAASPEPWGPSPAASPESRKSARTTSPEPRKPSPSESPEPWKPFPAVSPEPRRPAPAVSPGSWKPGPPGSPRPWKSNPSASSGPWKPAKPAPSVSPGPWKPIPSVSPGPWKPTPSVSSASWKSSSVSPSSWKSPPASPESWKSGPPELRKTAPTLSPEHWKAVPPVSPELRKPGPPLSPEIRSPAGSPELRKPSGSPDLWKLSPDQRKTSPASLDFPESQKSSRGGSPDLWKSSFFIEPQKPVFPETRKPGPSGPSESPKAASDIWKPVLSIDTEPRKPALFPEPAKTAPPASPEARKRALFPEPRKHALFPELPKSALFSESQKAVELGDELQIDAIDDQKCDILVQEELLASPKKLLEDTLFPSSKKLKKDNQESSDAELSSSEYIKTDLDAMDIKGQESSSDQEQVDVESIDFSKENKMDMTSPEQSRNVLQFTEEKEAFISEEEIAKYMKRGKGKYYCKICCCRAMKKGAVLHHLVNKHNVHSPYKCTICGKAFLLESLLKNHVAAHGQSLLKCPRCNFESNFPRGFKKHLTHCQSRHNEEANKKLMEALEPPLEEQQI
UniProt O00748, sequence (O00748 whole entry, looked up): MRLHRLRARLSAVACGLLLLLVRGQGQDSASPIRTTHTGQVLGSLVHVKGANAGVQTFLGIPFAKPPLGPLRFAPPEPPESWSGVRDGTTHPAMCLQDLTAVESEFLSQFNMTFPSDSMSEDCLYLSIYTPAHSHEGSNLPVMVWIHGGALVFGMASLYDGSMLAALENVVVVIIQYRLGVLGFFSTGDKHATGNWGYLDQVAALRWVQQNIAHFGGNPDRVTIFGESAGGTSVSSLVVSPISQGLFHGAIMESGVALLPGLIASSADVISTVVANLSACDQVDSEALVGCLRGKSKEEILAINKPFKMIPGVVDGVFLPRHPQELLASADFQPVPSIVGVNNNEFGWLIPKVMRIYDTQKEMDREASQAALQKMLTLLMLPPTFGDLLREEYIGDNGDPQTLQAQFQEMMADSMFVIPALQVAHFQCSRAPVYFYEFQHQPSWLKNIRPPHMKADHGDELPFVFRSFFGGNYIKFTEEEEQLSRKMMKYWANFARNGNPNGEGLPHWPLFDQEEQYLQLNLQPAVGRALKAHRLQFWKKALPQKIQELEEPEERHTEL
UniProt Q8IWY9, sequence (Q8IWY9 whole entry, looked up): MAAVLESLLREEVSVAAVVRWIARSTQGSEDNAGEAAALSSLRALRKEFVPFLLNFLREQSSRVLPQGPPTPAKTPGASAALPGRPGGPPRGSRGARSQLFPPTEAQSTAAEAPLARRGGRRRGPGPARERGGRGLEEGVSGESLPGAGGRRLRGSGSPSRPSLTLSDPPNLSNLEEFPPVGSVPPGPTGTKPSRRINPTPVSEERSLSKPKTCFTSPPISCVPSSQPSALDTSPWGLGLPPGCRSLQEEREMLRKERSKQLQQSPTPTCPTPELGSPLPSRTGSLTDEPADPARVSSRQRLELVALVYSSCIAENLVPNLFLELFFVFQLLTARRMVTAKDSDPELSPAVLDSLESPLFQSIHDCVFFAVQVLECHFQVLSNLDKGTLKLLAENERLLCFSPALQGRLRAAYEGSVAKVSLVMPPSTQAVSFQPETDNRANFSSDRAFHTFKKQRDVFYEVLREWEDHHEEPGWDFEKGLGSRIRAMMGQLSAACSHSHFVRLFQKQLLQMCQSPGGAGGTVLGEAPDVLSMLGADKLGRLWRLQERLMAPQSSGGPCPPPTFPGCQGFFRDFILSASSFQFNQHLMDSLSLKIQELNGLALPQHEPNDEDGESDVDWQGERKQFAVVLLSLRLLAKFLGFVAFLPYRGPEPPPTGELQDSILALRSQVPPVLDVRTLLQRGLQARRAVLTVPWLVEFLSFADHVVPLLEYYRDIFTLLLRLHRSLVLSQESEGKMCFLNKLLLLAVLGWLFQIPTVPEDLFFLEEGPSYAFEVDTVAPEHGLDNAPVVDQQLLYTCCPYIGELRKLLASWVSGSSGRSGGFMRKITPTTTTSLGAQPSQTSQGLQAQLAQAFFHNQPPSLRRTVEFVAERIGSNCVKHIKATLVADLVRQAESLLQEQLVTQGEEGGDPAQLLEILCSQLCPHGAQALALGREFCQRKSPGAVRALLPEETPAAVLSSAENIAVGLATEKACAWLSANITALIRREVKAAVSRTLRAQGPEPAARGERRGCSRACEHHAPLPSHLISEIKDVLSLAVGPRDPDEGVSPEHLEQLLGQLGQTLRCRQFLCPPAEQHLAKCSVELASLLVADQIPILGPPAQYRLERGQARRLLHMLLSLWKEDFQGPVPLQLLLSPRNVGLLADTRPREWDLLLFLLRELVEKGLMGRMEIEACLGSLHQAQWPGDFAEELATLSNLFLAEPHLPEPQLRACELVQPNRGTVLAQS
UniProt Q9Y6K0, sequence (Q9Y6K0 whole entry, looked up): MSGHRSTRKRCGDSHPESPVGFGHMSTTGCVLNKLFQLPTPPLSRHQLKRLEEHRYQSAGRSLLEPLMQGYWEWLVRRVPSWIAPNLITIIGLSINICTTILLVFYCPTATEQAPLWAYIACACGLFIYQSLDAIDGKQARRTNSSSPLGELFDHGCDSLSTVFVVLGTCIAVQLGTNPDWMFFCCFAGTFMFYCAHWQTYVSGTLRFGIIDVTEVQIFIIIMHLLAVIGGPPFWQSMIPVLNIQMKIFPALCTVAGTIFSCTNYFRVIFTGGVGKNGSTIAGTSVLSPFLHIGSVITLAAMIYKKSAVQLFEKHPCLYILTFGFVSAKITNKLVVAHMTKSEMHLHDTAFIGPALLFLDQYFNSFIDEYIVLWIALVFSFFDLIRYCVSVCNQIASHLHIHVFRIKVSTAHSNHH
UniProt Q16630, sequence (Q16630 whole entry, looked up): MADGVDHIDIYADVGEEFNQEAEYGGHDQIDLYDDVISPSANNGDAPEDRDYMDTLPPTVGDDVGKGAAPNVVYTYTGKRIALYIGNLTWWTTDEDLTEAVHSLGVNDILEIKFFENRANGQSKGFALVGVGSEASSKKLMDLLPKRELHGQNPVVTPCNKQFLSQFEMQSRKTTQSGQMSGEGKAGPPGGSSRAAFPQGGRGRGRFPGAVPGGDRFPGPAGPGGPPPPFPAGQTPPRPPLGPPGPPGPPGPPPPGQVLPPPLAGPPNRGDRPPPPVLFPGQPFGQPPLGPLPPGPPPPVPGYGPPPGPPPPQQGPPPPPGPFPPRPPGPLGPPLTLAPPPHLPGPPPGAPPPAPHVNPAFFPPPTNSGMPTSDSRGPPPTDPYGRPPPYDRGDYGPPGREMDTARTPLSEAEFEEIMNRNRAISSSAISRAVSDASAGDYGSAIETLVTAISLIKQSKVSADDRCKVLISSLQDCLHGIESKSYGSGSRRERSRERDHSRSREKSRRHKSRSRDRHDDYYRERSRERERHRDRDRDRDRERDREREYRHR
UniProt Q9NXV6, sequence (Q9NXV6 whole entry, looked up): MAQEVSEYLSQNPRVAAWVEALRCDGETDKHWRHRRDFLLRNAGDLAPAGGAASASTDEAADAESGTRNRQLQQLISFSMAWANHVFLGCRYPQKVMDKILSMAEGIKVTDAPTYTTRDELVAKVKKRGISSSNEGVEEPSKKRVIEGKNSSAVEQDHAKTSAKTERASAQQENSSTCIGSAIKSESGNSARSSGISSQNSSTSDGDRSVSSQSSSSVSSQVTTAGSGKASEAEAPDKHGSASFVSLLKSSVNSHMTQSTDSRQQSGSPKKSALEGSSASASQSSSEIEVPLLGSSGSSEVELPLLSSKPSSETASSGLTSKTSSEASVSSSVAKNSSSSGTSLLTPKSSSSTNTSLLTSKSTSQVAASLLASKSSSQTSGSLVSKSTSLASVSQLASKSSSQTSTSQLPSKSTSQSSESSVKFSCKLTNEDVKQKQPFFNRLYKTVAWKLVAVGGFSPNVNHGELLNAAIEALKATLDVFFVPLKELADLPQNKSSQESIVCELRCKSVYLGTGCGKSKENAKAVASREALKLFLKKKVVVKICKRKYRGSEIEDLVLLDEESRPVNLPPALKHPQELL
UniProt Q5T6V5, sequence (Q5T6V5 whole entry, looked up): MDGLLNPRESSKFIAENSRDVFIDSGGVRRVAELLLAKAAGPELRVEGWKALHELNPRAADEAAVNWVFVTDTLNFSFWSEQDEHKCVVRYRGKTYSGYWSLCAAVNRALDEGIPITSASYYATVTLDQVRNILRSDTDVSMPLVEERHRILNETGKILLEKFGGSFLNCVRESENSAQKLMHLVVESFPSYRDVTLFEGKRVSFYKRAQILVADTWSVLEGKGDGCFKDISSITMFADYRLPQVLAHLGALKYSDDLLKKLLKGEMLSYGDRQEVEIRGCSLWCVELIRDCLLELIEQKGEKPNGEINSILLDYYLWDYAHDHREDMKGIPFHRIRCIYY

| Target | log2 fold change (erlotinib) | log2 fold change [1] | log2 fold change [2] | log2 fold change [3] | log2 fold change [4] | log2 fold change [5] | log2 fold change [6] | log2 fold change [7] | log2 fold change [8] | log2 fold change [9] | log2 fold change (IRAK-1-4 Inhibitor I) | log2 fold change (ibrutinib) | log2 fold change [10] | log2 fold change (ralimetinib) | log2 fold change [11] | log2 fold change [12] | log2 fold change [13] | log2 fold change (pinometostat) | log2 fold change [14] | log2 fold change [15] |
| --- | --- | --- | --- | --- | --- | --- | --- | --- | --- | --- | --- | --- | --- | --- | --- | --- | --- | --- | --- | --- |
| COMT (UniProt P21964) | -0.026 | 0.076 | -0.015 | -0.08 | 0.023 | 0.012 | 0.026 | 0.029 | 0.031 | -0.059 | 0.01 | -0.032 | -0.065 | -0.043 | -0.007 | 0.006 | -0.039 | -0.024 | -0.068 | 0.053 |
| CD53 (UniProt P19397) | 0.041 | 0.028 | 0.059 | -0.006 | 0.064 | 0.01 | -0.221 | -0.086 | -0.001 | -0.007 | 0.097 | 0.033 | -0.026 | -0.24 | -0.021 | 0.229 | 0.051 | -0.014 | -0.004 | 0.105 |
| CDKN2AIP (UniProt Q9NXV6) | 0.017 | -0.018 | 0 | 0.056 | 0.018 | 0.009 | 0.036 | 0.007 | -0.006 | -0.021 | -0.057 | 0.039 | 0.062 | 0.059 | 0.01 | 0.056 | -0.04 | 0.032 | -0.056 | 0.241 (active) |
| CPSF6 isoform 2 (UniProt Q16630) | 0.023 | 0.079 | -0.072 | 0.122 | -0.04 | -0.026 | -0.002 | -0.016 | -0.021 | -0.135 | -0.047 | 0 | -0.599 (active) | -0.017 | 0.02 | -0.029 | -0.053 | 0.004 | -0.042 | 0.195 |
| CHAMP1 (UniProt Q96JM3) | 0.083 | 0.004 | 0.075 | 0.03 | 0.023 | 0.014 | -0.01 | -0.06 | 0.004 | 0.064 | 0.047 | 0.066 | -0.207 | 0.033 | -0.036 | -0.047 | -0.015 | 0.034 | 0.004 | -0.23 (active) |
| CSNK2B (UniProt P67870) | -0.021 | -0.024 | -0.017 | -0.007 | 0.123 | 0.324 (active) | 0.031 | 0.084 | -0.031 | -0.023 | -0.003 | -0.014 | 0.266 (active) | -0.006 | -0.021 | -0.087 | -0.003 | 0.044 | 0.022 | 0.096 |
| CDAN1 (UniProt Q8IWY9) | -0.031 | 0.048 | -0.171 | -0.011 | 0.039 | 0.066 | 0.019 | -0.057 | 0.109 | 0.03 | 0.057 | -0.001 | -0.044 | -0.036 | -0.168 | -0.051 | -0.006 | 0.026 | 0.009 | -0.398 (active) |
| C9orf64 (UniProt Q5T6V5) | 0.046 | 0.142 | 0.009 | 0.065 | 0.117 | 0.017 | 0.054 | -0.037 | -0.001 | -0.039 | -0.041 | -0.03 | -0.019 | -0.018 | -0.181 | -0.288 | 0.012 | 0.053 | 0.02 | -0.097 |
| CDK5RAP3 isoform 4 (UniProt Q96JB5) | 0.089 | 0.027 | 0.042 | -0.017 | 0.01 | 0.023 | 0.033 | 0.041 | -0.003 | -0.068 | -0.051 | -0.068 | -0.005 | -0.015 | -0.062 | -0.056 | -0.002 | 0.017 | -0.031 | 0.009 |
| CHMP4B (UniProt Q9H444) | 0.018 | -0.006 | 0.024 | 0.013 | -0.014 | 0.057 | 0.043 | -0.001 | 0.083 | 0.035 | 0.068 | -0.024 | 0.015 | 0.039 | 0.015 | 0.014 | -0.003 | -0.032 | 0.046 | -0.011 |
| CEPT1 (UniProt Q9Y6K0) | 0.099 | 0.034 | 0.016 | 0.107 | 0.037 | 0.047 | 0.011 | 0.071 | 0.007 | -0.074 | 0.035 | -0.014 | 0.072 | -0.026 | 0.073 | -0.466 (active) | -0.118 | -0.016 | 0.023 | 0.118 |
| CAMK2G isoform 6 (UniProt Q13555) | -0.003 | -0.096 | -0.047 | -0.098 | 0.054 | 0.009 | 0.055 | 0.08 | -0.02 | 0.015 | -0.008 | 0.004 | 0.181 | 0.118 | 0.039 | -0.016 | 0.038 | 0.067 | -0.075 | 0.063 |
| CDC42SE1 (UniProt Q9NRR8) | 0.078 | 0.041 | -0.005 | 0.014 | 0.021 | 0 | -0.009 | -0.207 | 0.023 | -0.012 | 0.066 | 0.049 | -0.004 | 0.021 | 0.042 | -0.111 | 0.074 | 0.11 | 0.282 | 0.015 |
| CD151 (UniProt P48509) | -0.035 | 0.029 | 0.045 | 0.103 | -0.021 | 0.069 | 0.021 | -0.125 | -0.021 | 0.113 | -0.077 | 0.012 | 0.025 | 0.013 | -0.021 | -0.017 | 0.027 | -0.054 | 0.082 | 0.083 |
| CMTR1 (UniProt Q8N1G2) | -0.005 | 0.105 | 0.031 | 0.013 | 0.048 | 0.012 | 0.012 | 0.036 | 0.01 | 0.018 | -0.007 | -0.011 | -0.014 | -0.026 | -0.024 | -0.011 | -0.002 | -0.029 | -0.007 | 0.169 |
| CES2 isoform 4 (UniProt O00748) | -0.05 | -0.16 | -0.264 | -0.008 | -0.06 | -0.011 | 0.139 | 0.083 | 0.061 | -0.087 | -0.005 | 0.077 | 0.038 | 0.006 | 0.012 | 0.045 | 0.06 | -0.02 | -0.128 | 0 |
